Measurements: PubChem BioAssay (NCATS)
Results filed as inconclusive are left out. Active and inactive are the calls of the source. The call rests on the fitted dose curve; in most records, active means well fitted curve in the direction sought with a large enough effect; inconclusive means small, poorly fitted or top-dose-only effect, or another doubt; inactive means no such curve, though single readings can be large; an effect the other way counts as inactive or inconclusive.

Assays:
[1] = biological target: Glutathione peroxidase 1 (Homo sapiens) (UniProt P07203); test: Primary qHTS Assay for Inhibitors of Recombinant Selenoprotein Glutathione Peroxidase 1 (GPX1) (AID 1845191); further: nearly all actives have a fitted effect of over 65% in size
Glutathione peroxidase 1 (Homo sapiens), sequence (P07203 whole entry, looked up): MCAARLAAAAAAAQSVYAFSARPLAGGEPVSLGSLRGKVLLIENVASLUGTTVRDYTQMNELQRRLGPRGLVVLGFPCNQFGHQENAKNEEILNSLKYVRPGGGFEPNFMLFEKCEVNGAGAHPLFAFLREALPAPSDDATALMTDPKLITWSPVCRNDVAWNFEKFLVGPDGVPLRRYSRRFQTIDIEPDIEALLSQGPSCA
Outline: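 GR-coupled readout: NADPH consumption tracked by fluorescence, ex 340/em 450 nm, at t=0 and after 15 min at RT. Final mix 10 nM GPX1, 1 mM GSH, 0.5 mM CHP, 0.5 mM NADPH, 100 nM GR, 0.01% BSA, following 30 min enzyme–compound preincubation.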

[2] = biological target: Phospholipid hydroperoxide glutathione peroxidase GPX4 (Homo sapiens) (UniProt P36969); test: Primary qHTS Assay for Inhibitors of Recombinant Selenoprotein Glutathione Peroxidase 4 (GPX4) (AID 1845192); further: nearly all actives have a fitted effect of over 65% in size
Phospholipid hydroperoxide glutathione peroxidase GPX4 (Homo sapiens), sequence (P36969 whole entry, looked up): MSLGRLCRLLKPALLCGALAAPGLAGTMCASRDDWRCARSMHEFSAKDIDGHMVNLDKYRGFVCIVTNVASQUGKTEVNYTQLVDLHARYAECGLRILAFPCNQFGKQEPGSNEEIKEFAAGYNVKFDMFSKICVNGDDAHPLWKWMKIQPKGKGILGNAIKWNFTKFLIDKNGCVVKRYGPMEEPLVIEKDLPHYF
Outline: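 Steps: GPX4 plus compound, 30 min RT; add GR/GSH/NADPH master mix; start with cumene hydroperoxide; read 340/450 nm fluorescence at 0 and 15 min. Finals were 200 nM GPX4, 1 mM GSH, 0.5 mM CHP, 0.5 mM NADPH, 100 nM GR.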

[3] = biological target: Luciferin 4-monooxygenase (Photinus pyralis) (UniProt P08659); test: Primary firefly luciferase (FLuc) qHTS assay for identification of artifact compounds. (AID 1845220); further: nearly all actives have a fitted effect of over 60% in size; further: potency means the concentration at half of the fitted maximal effect
Outline: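 Enzymatic FLuc inhibition assay: compounds pre-exposed to luciferin/ATP (10 uM each) for 15 min, then purified P. pyralis enzyme at 10 nM added. Read-out: luminescence at 5 min.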

[4] = tested on: Nanoluciferase (engineered Oplophorus gracilirostris luciferase); test: Primary Nanoluciferase (NLuc) qHTS assay for identification of artifact compounds. (AID 1845222);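 further: NLuc secreted into diluted conditioned medium of S16 cells; series mostly up to about 54 µM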
Outline: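 S16 cell supernatant NLuc, 1:55; cpds qHTS; 15 min RT dark; Nano-Glo substrate 1:100, 5 min; luminescence; Hill fit of % inhibition.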

[5] = Primary redox qHTS assay for identification of artifact compounds. (AID 1845223)
Outline: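 Redox-cycling detection via DTT (250 uM final) oxidation coupled to Amplex Red (25 uM)/HRP (250 mU/mL) in HBSS. 15 min preincubation plus 30 min after DTT, room temperature. Ex/Em 525/598 nm; 4-parameter Hill fit against DMSO and 10 uM DA3003.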

Measured: Potency

C=C[C@]1(C)C[C@H](O)[C@@H]2[C@H](OC(=O)[C@@H]2C)C1/C(C)=C/O[C@@H]1O[C@H](CO)[C@@H](O)[C@H](O)[C@H]1O (stereo not given in full)
inactive: all assays above

C[C@@H]1C(=O)OC[C@H]2C(C(=O)O)=C[C@@H]3CC(C)(C)C[C@]312
inactive: all assays above

CCCCc1nc2cc(/C=C/C(=O)NO)ccc2n1CCN(CC)CC
inactive: all assays above

CC1CC(O)/C=C/C(O)C(O)CC(=O)Cc2c(Cl)c(O)cc(O)c2C(=O)O1 (stereo not given)
inactive: all assays above

C/C(=C\CCC(C)CCO)C(=O)OC1(C)CCC2C(C(=O)O)=COC(OC3OC(CO)C(O)C(O)C3O)C21 (stereo not given)
inactive: all assays above

CC(O)/C=C/C1C(C)C(O[C@@H]2O[C@H](CO)[C@@H](O)[C@H](O)[C@H]2O)C(O)CC1(C)C (stereo not given in full)
inactive: all assays above

COC(=O)C1=CO[C@@H](O[C@@H]2O[C@H](CO)[C@@H](O)[C@H](O)[C@H]2O)C2C1C(=O)C[C@H]2C (stereo not given in full)
inactive: all assays above

C=CC(C)(C)c1[nH]c2cc3c(cc2c1CC1NC(=O)C2CCCN2C1=O)C=CC(C)(C)O3 (stereo not given)
inactive: all assays above

COc1ccc(-c2cnc3ccc(NCc4ccc(S(N)(=O)=O)cc4)nn23)cc1OC
inactive: all assays above

C[C@]1(CO)CCC[C@]2(C)C3=C(CCC12)COC3 (stereo not given in full)
inactive: all assays above

COc1cc(C2Oc3c(OC)cc(CCCO)cc3C2CO)ccc1O[C@H]1O[C@H](C)[C@@H](O)[C@H](O)[C@@H]1O (stereo not given in full)
inactive: all assays above

O=C(OC[C@@]1(O)CO[C@@H](O[C@H]2[C@H](Oc3ccc(O)cc3)O[C@H](CO)[C@@H](O)[C@@H]2O)[C@@H]1O)c1ccc(O)cc1
inactive: all assays above

CC(C)/C=C1\NC(=O)C(C(C)C)n2c1nc1c(c2=O)C=CC=CO1 (stereo not given)
inactive: all assays above

CC(O)/C=C/C1(O)C(C)C(O[C@@H]2O[C@H](CO)[C@@H](O)[C@H](O)[C@H]2O)C(O)CC1(C)C (stereo not given in full)
inactive: all assays above

COc1ccc([C@@]2(O)c3c(ccc4c3OC(C)(CCC=C(C)C)C=C4)NC(=O)[C@@H]2OC)cc1 (stereo not given in full)
inactive: all assays above

O=S(=O)(NCC1CC1)c1ccc(Nc2nccc(N3CCCc4cc(O)ccc43)n2)cc1
inactive: all assays above

O=S(=O)(c1ccc(S(=O)(=O)n2cnc3ccccc32)cc1)N1CCCCCC1
inactive: all assays above

CC/C=C\[C@H](O)[C@H](O)C1=C(C)C(=O)[C@]2(O1)C(=O)N[C@@](OC)(C(=O)c1ccccc1)[C@@H]2O
inactive: all assays above

CC[C@@H](N)CNc1ccnc(-c2cc(-c3cnn(C)c3)ccc2O)n1
inactive: all assays above

O=C(OC1C=C(CO)C2C(OC3OC(CO)C(O)C(O)C3O)OC=CC12)c1ccc(O)cc1 (stereo not given)
inactive: all assays above

O=C1NC(Cc2ccccc2)C(=O)N2CCCC12 (stereo not given)
inactive: all assays above

C=C1CCC2C(C)(C)CCC[C@]2(C)[C@H]1C/C=C(\CO)C(=O)C(=O)O (stereo not given in full)
inactive: all assays above

CC1C(OC(=O)c2ccccc2)C(O)C2C(C(=O)O)=COC(OC3OC(CO)C(O)C(O)C3O)C12 (stereo not given)
inactive: all assays above

CCOCCn1nc(CC)c2nc(N3CCC(C(=O)O)CC3)nc(Nc3cc(C)ccn3)c21
inactive: all assays above

CC1C(=O)CC2C3CCC(C(=O)O)C12CC3(C)CO (stereo not given)
inactive: all assays above

c1cn2cc(-c3ccc4cn[nH]c4c3)nc(Nc3ccc(N4CCOCC4)cc3)c2n1
active: [3] 0.0536 µM
inactive: all other assays above

O=C1N=C(N2CCOCC2)CN1c1ccc(Cl)cc1
inactive: all assays above

COc1cc(O)cc(C)c1C(=O)OC1C(CO)OC(OC2C(O)C(O)C(O)C(O)C2O)C(O)C1O (stereo not given)
inactive: all assays above

COC(=O)Cc1cc2c(c([N+](=O)[O-])c1)N(C(=O)CC[C@H](N)C(=O)O)CC2
inactive: all assays above

O=C(O[C@H]1[C@@H]2C=CO[C@@H](O[C@@H]3O[C@H](CO)[C@@H](O)[C@H](O)[C@H]3O)[C@@H]2[C@@]2(CO)O[C@@H]12)c1ccccc1
inactive: all assays above

OC[C@H]1O[C@@H](O[C@H]2[C@H](OCc3ccccc3)O[C@H](CO[C@@H]3OC[C@@H](O)[C@H](O)[C@H]3O)[C@@H](O)[C@@H]2O)[C@H](O)[C@@H](O)[C@@H]1O
inactive: all assays above

O=C(O)c1cc(-c2c(-c3ccccc3)nn3ccccc23)n[nH]c1=O
inactive: all assays above

CC(=O)c1ccc2c(c1)C(O)C(C(C)(C)O)O2 (stereo not given)
inactive: all assays above

CN1CCN(Cc2ccc(-c3cnc4[nH]cc(-c5ccc6[nH]ccc6c5)c4c3)cc2)CC1
active: [3] 6.75 µM
inactive: all other assays above

Cc1c2cc(c(C(=O)O)c1C)OC1OC(C(O)C(O)C1O)C(O)C(O)C1OC(O2)C(O)C(O)C1O (stereo not given)
inactive: all assays above

O=C(/C=C/c1ccccc1)OC[C@]12O[C@H]1[C@@H](O)[C@@H]1C=CO[C@@H](O[C@@H]3O[C@H](CO)[C@@H](O)[C@H](O)[C@H]3O)[C@@H]12
inactive: all assays above

O=C(O)c1ccc(OC2OC(CO)C(O)C(O)C2O)cc1 (stereo not given)
inactive: all assays above

C[C@@H]1[C@H]2[C@H](O[C@@H]3O[C@H](CO)[C@@H](O)[C@H](O)[C@H]3O)OC=C(C(=O)O)[C@H]2C[C@@H]1O
inactive: all assays above

COc1ccc(-c2c(-c3cc(C(=O)O)ccn3)ncn2C)cc1
inactive: all assays above

CN1c2ccccc2C(=O)N2CCC3c4ccccc4NC3C21 (stereo not given)
active: [3] 10.5 µM
inactive: all other assays above

CC(C)C(CO)Nc1nc(Nc2cc(N)cc(Cl)c2)c2ncn(C(C)C)c2n1 (stereo not given)
inactive: all assays above

c1cc(OCCCN2CCCCC2)ccc1CN1CCCCC1
inactive: all assays above

C/C=C/C=C/C(O)=C1\C(O)=C(C)C(=O)[C@@]2(C)OC(=O)[C@@](C)(NC(=O)/C=C/C(=O)O)[C@@H]12
inactive: all assays above

N#CC(c1ccnc(OCc2ccc(CN3CCOCC3)cc2)n1)c1nc2ccccc2s1 (stereo not given)
active: [3] 0.426 µM
inactive: all other assays above

CC1CC(=O)C2=C(CCC3(O)C(O)c4c(O)cccc4C(=O)C23O)C1 (stereo not given)
inactive: all assays above

C=C1CCC2C(C)(C)C(O)CCC2(C)C1CCC(C)CCOC(C)=O (stereo not given)
inactive: all assays above

NCCCNc1ccc(Nc2nccc(Nc3cc(C4CC4)[nH]n3)n2)cc1
inactive: all assays above

O=C1NC(Cc2c[nH]c3ccccc23)C(=O)NC1Cc1c[nH]c2ccccc12 (stereo not given)
inactive: all assays above

COc1ncc(Nc2ncc([C@@H](C)N3CCN(S(C)(=O)=O)CC3)cc2-c2nc(C)nc(N)n2)cc1F
inactive: all assays above

CC1=CC(=O)CC(C)(C)C1CCC(C)O[C@@H]1O[C@H](CO[C@@H]2OC[C@@H](O)[C@H](O)[C@H]2O)[C@@H](O)[C@H](O)[C@H]1O (stereo not given in full)
inactive: all assays above

COc1ccc(C2(O)c3ccccc3NC(=O)C2O)cc1 (stereo not given)
inactive: all assays above

CCOc1cc(N2CCC(O)CC2)ccc1Nc1ncc2c(n1)N(C1CCCC1)CCC(=O)N2C
inactive: all assays above

C=C1CN(Cc2ccc(C(=O)Nc3ccccc3N)cc2)C(=O)c2ccccc21
inactive: all assays above

C=C1C[C@]23C[C@H]1CC[C@H]2C1=C[C@H]2OC(=O)[C@@](C)([C@H]1[C@@H]3C(=O)O)[C@H]2O
inactive: all assays above
